Potency, outcome and max activation data for 13 compounds are collected here from PubChem BioAssay (Tox21).

A number with no mark means an inactive call. Results filed as inconclusive are left out. Activity calls are given as the source filed them. Unless noted, the call rests on the fitted dose curve; in most records, active means well fitted curve in the direction sought with a large enough effect in the repeat runs; inconclusive means weak or mixed curves; inactive means no such curve, though single readings can be large; an effect the other way counts as inactive or inconclusive.

The nature of assay [1]: qHTS assay to identify small molecule agonists of the estrogen receptor alpha (ER-alpha) signaling pathway in the presence of an antagonist - cell viability counter screen (AID 1259386).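 Further: series mostly up to about 92 µM; cells exposed to compounds for 22 h at 37 °C before the viability read; nearly all actives have a fitted effect of over 30% in size.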 The procedure, abridged:
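ICI-182,780 at 10.0nM final accompanies the compound titration (15 concentrations, 22hr, 37C) on VM7Luc4E2 cells. The CellTiter-Fluor fluorescence readout runs in the same wells as the luciferase assay.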
A general note: Quantitative high-throughput screening tests each substance at several concentrations.

Assay [2] has as its target Progesterone receptor (Homo sapiens) (UniProt P06401). In words: qHTS assay to identify small molecule agonists of the progesterone receptor (PR) signaling pathway (AID 1346784; calls by dose curve; further: nearly all actives have a fitted effect of over 30% in size). The method in brief: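 Agonist mode, quantitative HTS format in a HEK 293T line expressing a UAS-controlled beta-lactamase reporter; 16 hr compound exposure at 37C in 2% charcoal-stripped FBS, then LiveBLAzer B/G FRET fluorescence.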

Assay [3] in a line: qHTS assay to identify small molecule antagonists of the progesterone receptor (PR) signaling pathway - cell viability counter screen (AID 1346798).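 Further: HEK293T PR-UAS-bla cells stimulated with the agonist R5020; series mostly up to about 92 µM; nearly all actives have a fitted effect of over 50% in size.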 The method in brief:
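Same-well multiplex: after 16 hr at 37C with compound and R5020 stimulation, HEK293T cells carrying a UAS-bla reporter received LiveBLAzer substrate (2 hr RT), then CellTiter-Glo (30 min RT) for luminescent viability.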

Assay [4] is described as follows: qHTS assay to identify small molecule agonists of the progesterone receptor (PR) signaling pathway - cell viability counter screen (AID 1346799; calls by dose curve; further: nearly all actives have a fitted effect of over 45% in size). The method in brief: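 Counter screen for cytotoxicity: compound-treated PR-UAS-bla HEK293T cells (16 hr, 37C, 5% CO2) were assayed with CellTiter-Glo, luminescence measured after 30 min at room temperature.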
A short description of assay [5]: qHTS assay to identify small molecule antagonists of the TGF-beta/Smad signaling pathway - cell viability counter screen (AID 1346824). Further: nearly all actives have a fitted effect of over 50% in size. The method in brief:
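SBE-bla HEK 293T cells, incubated overnight, then compound plus 0.25 ng/mL TGF-beta1 (stock added) for 5 hr at 37 C. Viability was read in the same wells by CellTiter-Glo luminescence after 30 min at room temperature.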

Assay [6] can be described thus: qHTS assay to identify small molecule agonists of the TGF-beta/Smad signaling pathway (AID 1346859; active means well fitted activation curve with a large enough effect in the signal ratio in the repeat runs, not every such curve was filed as active; the % refers to the signal ratio; further: series mostly up to about 77 µM). The procedure, abridged:
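Smad-responsive beta-lactamase reporter cells (HEK 293T) received compounds from DMSO stocks after overnight attachment, were incubated 5 hr, then treated 2 hr with FRET substrate before dual-emission fluorescence measurement (405 nm excitation).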

The target in assay [7] is Thyrotropin-releasing hormone receptor (Homo sapiens) (UniProt P34981). In words: qHTS assay to identify small molecule antagonists of the thyrotropin-releasing hormone receptor (TRHR) signaling pathway (AID 1346877; active means well fitted inhibition curve with a large enough effect in the repeat runs, not every such curve was filed as active; further: series mostly up to about 51 µM). The procedure, abridged:
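Screening used HEK293 cells engineered with TRHR, with a brief 5 min room-temperature compound exposure preceding addition of TRH to 1 nM. The read-out was kinetic calcium-dye fluorescence, concentration-response from 15 doses in triplicate.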

For assay [8] the target is unchanged. In words: qHTS assay to identify small molecule agonists of the thyrotropin-releasing hormone receptor (TRHR) signaling pathway (AID 1346891; calls by dose curve;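 further: HEK293 cells expressing TRHR with calcium dye readout; series mostly up to about 58 µM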). The procedure, abridged: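 Agonist-mode calcium mobilisation screen: TRHR-transfected HEK293 cells cultured overnight (18 h), dye-loaded for 2 h at 37 °C, exposed to compounds, and monitored by fluorescence for 3 min.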

A short description of assay [9]: Human pregnane X receptor (PXR) small molecule agonists, qHTS cell viability counter screen (AID 1346977). Further: nearly all actives have a fitted effect of over 50% in size. The method in brief:
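Measures live-cell protease fluorescence (CellTiter-Fluor) in PXR-Luc HepG2 cells treated 24hr with compounds at 37C. Cells had 5hr to attach before pin transfer of DMSO solutions.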

The nature of assay [10]: Caspase-3/7 induction in HepG2 cells by small molecules, qHTS assay (AID 1346978). Further: nearly all actives have a fitted effect of over 15% in size. The method in brief: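 Wild-type HepG2 cells, 2,000/well, settled 5 hr at 37 C and 5% CO2, then compound-treated for 17 hr; caspase-3/7 activity read by luminescent Caspase-Glo 3/7 after 30 min at room temperature.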
Assay [11] is described as follows: Caspase-3/7 induction in CHO-K1 cells by small molecules, qHTS assay (AID 1346980). Further: nearly all actives have a fitted effect of over 15% in size. The procedure, abridged: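 Wild-type CHO-K1 cells exposed to compounds for 17hr at 37 C, 5% CO2. Caspase-3/7 activity then measured by Caspase-Glo 3/7 luminescence after 30min at room temperature.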
The nature of assay [12]: Caspase-3/7 induction in HepG2 cells by small molecules, qHTS cell viability counter screen (AID 1346981). Further: series mostly up to about 92 µM; nearly all actives have a fitted effect of over 30% in size. The method in brief:
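Multiplexed with the caspase-3/7 assay: HepG2 cells, 16 hr compound treatment, CellTiter-Fluor viability detection by fluorescence.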

Assay [13] concerns the target Nuclear receptor subfamily 1 group I member 2 (Homo sapiens) (UniProt O75469). The experiment in a line: Human pregnane X receptor (PXR) small molecule agonists, qHTS assay (AID 1346982). Further: nearly all actives have a fitted effect of over 35% in size. Further: potency means the concentration at half of the fitted maximal effect. The procedure, abridged: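 We seeded PXR-Luc HepG2 cells in assay medium containing 5% charcoal-stripped FBS, added compounds 5 hr later, incubated 24 hr, and read luminescence with ONE-Glo reagent.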

The target in assay [14] is Nuclear receptor subfamily 1 group I member 2 (Rattus norvegicus) (UniProt Q9R1A7). In words: Rat pregnane X receptor (rPXR) activation by small molecules, qHTS assay (AID 1346983). Further: nearly all actives have a fitted effect of over 20% in size. As to conditions: rPXR luciferase reporter cells, One-Glo luminescence, 24 h; stronger effect = higher value. The procedure, abridged:
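Cell-based rPXR activation assay: rPXR cells, 2,000 per well, rested 5hr at 37 C, then exposed to compounds in DMSO for 24 hr at 37 C. Luciferase activity read by One-Glo luminescence after 30 min at room temperature.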

The target in assay [15] is Nuclear receptor subfamily 1 group I member 2 (Homo sapiens) (UniProt O75469). The experiment in a line: CYP3A4 induction through human pregnane X receptor (PXR) by small molecules, qHTS assay (AID 1346984). Further: nearly all actives have a fitted effect of over 40% in size. Further: potency means the concentration at half of the fitted maximal effect. The procedure, abridged:
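qHTS, concentration-response format: HepG2 DPX-2 line, PXR/CYP3A4-luc. Exposure 24 h, 37C. Substrate Luciferin-IPA 3uM final, 3 h. Detection One-Glo, 30 min RT.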

The target of assay [16] is Acetylcholinesterase (Homo sapiens) (UniProt P22303). In words: Acetylcholinesterase (AChE) small molecule antagonists: colormetric cell-based qHTS assay (AID 1347395; calls by dose curve; further: nearly all actives have a fitted effect of over 30% in size). The procedure, abridged:
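Endogenous AChE of human neuroblastoma SH-SY5Y cells was measured with an Ellman-type DTNB/acetylthiocholine mix. Compound pretreatment lasted 30 min at 37 C; substrate reaction ran 90 min at 37 C.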

The nature of assay [17]: qHTS assay to identify small molecule agonists of the TGF-beta/Smad signaling pathway - cell viability counter screen (AID 1346829). Further: top concentration of the series differs between compounds; nearly all actives have a fitted effect of over 45% in size. The procedure, abridged: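 Luminescence from CellTiter-Glo, read after a 30 min room-temperature incubation, gives cell viability of SBE-bla HEK 293T cells treated 5 hr with compounds at 37 C.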
A short description of assay [18]: Caspase-3/7 induction in CHO-K1 cells by small molecules, qHTS cell viability counter screen (AID 1346979). Further: nearly all actives have a fitted effect of over 35% in size. The procedure, abridged: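 In the same wells as the caspase read, viability of compound-treated wild-type CHO-K1 cells was assessed using CellTiter-Fluor, added after 16hr at 37C and measured by fluorescence following 1hr further incubation.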
Assay [19] addresses Nuclear receptor subfamily 1 group I member 2 (Homo sapiens) (UniProt O75469). The experiment in a line: Human pregnane X receptor (PXR) activation by small molecules, qHTS assay (AID 1346985). Further: nearly all actives have a fitted effect of over 40% in size. The method in brief:
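DPX-2 cells (HepG2 co-transfected with a PXR response element and a CYP3A4-promoter luciferase construct) were seeded at 2,000 per well, rested 5 hr at 37C, then exposed to DMSO-dissolved compounds for 24 hr. Activation was read as luciferase luminescence.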
On the % scale 0 is the no-effect control and ±100 the full control effect.

Sequence of Acetylcholinesterase (Homo sapiens) (P22303 whole entry, looked up): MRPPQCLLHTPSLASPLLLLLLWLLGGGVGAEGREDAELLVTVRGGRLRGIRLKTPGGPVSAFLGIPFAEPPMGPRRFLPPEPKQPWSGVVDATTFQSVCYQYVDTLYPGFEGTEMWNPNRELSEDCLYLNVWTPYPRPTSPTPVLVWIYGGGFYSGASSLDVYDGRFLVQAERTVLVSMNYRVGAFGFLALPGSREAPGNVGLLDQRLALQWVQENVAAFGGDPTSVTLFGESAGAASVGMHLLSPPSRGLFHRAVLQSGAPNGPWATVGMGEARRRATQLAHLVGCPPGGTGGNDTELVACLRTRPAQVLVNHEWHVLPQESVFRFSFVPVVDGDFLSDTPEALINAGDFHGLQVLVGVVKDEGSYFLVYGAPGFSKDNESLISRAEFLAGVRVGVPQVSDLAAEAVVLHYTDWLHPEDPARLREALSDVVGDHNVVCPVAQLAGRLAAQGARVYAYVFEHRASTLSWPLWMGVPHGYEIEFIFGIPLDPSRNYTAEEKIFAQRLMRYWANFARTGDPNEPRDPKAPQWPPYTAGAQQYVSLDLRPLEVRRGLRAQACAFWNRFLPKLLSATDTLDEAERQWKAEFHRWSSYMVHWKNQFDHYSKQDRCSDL
Sequence of Progesterone receptor (Homo sapiens) (P06401 whole entry, looked up): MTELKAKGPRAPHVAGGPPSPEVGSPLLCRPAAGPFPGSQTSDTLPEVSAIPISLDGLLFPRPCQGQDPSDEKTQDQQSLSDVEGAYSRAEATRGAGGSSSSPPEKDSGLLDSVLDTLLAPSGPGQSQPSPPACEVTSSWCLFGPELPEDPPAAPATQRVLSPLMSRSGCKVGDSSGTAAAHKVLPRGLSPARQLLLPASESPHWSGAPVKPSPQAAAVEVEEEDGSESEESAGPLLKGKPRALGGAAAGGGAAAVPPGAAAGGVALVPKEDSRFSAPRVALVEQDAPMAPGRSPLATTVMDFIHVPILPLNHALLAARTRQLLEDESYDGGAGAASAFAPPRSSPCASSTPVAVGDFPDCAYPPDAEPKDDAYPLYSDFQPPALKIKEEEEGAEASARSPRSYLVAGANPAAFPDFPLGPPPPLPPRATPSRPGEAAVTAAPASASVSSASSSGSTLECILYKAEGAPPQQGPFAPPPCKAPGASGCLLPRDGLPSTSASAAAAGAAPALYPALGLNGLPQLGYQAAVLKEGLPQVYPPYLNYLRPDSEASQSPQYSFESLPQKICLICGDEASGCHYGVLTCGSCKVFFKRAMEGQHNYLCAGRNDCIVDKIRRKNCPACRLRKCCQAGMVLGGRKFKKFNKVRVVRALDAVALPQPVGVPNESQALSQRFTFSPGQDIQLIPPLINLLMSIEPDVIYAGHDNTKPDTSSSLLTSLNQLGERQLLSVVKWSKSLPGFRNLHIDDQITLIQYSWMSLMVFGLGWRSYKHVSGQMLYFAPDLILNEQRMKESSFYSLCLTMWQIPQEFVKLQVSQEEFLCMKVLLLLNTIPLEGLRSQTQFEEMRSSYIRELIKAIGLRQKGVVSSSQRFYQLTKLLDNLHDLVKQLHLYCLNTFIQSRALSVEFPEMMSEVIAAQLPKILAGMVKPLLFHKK
Sequence of Nuclear receptor subfamily 1 group I member 2 (Rattus norvegicus) (Q9R1A7 whole entry, looked up): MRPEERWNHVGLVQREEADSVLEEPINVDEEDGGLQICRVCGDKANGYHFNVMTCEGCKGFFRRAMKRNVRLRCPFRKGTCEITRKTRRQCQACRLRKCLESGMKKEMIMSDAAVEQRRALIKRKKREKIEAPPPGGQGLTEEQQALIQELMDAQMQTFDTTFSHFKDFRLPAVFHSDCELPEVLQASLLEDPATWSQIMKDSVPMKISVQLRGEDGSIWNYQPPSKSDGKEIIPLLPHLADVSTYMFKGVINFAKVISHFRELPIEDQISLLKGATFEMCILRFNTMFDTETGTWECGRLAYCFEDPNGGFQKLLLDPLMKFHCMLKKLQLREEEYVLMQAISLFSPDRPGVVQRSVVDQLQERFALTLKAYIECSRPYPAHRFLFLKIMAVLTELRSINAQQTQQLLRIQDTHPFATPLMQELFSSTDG
Sequence of Thyrotropin-releasing hormone receptor (Homo sapiens) (P34981 whole entry, looked up): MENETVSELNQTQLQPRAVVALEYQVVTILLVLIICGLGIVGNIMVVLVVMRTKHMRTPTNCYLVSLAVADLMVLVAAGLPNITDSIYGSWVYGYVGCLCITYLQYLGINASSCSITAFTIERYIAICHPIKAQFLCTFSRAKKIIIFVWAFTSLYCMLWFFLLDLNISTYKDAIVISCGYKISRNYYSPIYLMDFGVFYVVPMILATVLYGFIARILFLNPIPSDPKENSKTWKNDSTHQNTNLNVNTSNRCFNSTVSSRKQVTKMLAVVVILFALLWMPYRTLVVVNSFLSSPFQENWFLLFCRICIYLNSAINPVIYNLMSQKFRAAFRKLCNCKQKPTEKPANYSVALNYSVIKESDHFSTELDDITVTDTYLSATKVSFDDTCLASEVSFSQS
Sequence of Nuclear receptor subfamily 1 group I member 2 (Homo sapiens) (O75469 whole entry, looked up): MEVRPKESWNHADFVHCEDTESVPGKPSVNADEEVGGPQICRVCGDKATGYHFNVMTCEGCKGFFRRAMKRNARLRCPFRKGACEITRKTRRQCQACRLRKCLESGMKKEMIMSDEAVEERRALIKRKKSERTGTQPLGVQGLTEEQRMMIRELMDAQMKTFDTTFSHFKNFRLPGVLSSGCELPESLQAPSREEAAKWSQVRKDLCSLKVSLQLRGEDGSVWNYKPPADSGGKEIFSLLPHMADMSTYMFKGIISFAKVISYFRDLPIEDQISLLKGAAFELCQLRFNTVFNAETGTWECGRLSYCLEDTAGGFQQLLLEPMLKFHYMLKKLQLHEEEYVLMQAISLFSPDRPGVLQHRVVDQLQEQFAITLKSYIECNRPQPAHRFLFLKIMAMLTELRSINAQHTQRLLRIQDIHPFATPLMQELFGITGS

On to `CCC1(c2ccccc2)CCC(=O)NC1=O` (configuration not stated), for which the Potency entry in assay [1], in assay [2], in [3], in assay [4], in [7] and in [9] was “inactive” throughout. In addition, the Potency entry in [12], in assay [13], in assay [15] and in assay [16] was “inactive” each time. In addition, the compound was classed as inactive in assay [5], in assay [6], in [8], in assay [10] and in assay [11]. Moreover, in assay [14], the max activation is -0.631%.

For `Nc1c(Cl)c(F)nc(OCC(=O)O)c1Cl`, the Potency result in assay [1], in assay [2], in assay [3], in assay [17], in [7] and in assay [9] was “inactive” each time. The Potency entry in [18], in assay [12], in assay [13] and in assay [16] was “inactive” throughout. For the same compound, the result in assay [5], in assay [6], in [8], in assay [10] and in [11] was inactive.

Consider `ClC(Cl)(Cl)Cl`, for which the Potency result in assay [1], in [2], in assay [3], in assay [4], in [17] and in assay [7] was “inactive” in each case. The Potency entry in [9], in assay [18], in [12], in assay [13], in assay [15] and in assay [19] was “inactive” throughout. In addition, in [16], the Potency entry was “inactive”. In addition, the compound was called inactive in assay [5], in [6], in assay [8] and in [10]. Besides, in assay [14], the max activation is -2.8%.

For the compound `C=CCc1cc(OC)c2c(c1)OCO2`, the Potency result in assay [1], in assay [2], in [3], in assay [17], in assay [7] and in [9] was “inactive” in each case. For the same compound, the Potency entry in assay [12] and in assay [16] was “inactive” in each case. For the same compound, the compound was classed as inactive in assay [5], in [6], in assay [8] and in assay [10].

In the case of `C/C=C/CC#N`, the Potency entry in assay [1], in [2], in assay [3], in assay [4], in [17] and in assay [7] was “inactive” throughout. The Potency result in assay [9], in assay [18], in assay [12] and in assay [16] was “inactive” throughout. For the same compound, the outcome in assay [5], in assay [6], in [8], in assay [10] and in assay [11] was inactive.

Turning to `CN(C)C(=O)Oc1cc(OC(=O)N(C)C)cc(C(O)CNC(C)(C)C)c1` (configuration not stated), the Potency result in assay [1], in assay [2], in assay [3], in assay [4], in assay [17] and in [7] was “inactive” in each case. Also, the Potency result in assay [9], in assay [12], in [13], in [15], in assay [19] and in assay [16] was “inactive” each time. Also, the compound was classed as inactive in assay [5], in assay [6], in assay [8], in assay [10] and in assay [11]. Moreover, the max activation in assay [14] was -1.43%.

As to `CCNc1nc(Cl)nc(NC(C)(C)C)n1`, the Potency entry in [1], in assay [2], in assay [3], in assay [4], in assay [17] and in assay [7] was “inactive” in each case. The Potency result in [9], in [18], in [12] and in assay [16] was “inactive” throughout. Besides, the call in assay [5], in [6], in assay [8], in [10] and in [11] was inactive. Besides, the Potency in [13] was 30.6 µM (active).

Take `O=P(O)(O)CN(CP(=O)(O)O)CP(=O)(O)O`: the Potency entry in assay [1], in [2], in assay [3], in [4], in assay [17] and in assay [18] was “inactive” in each case. Further, the Potency result in assay [12], in assay [13] and in assay [16] was “inactive” in each case. For the same compound, the compound was classed as inactive in assay [5], in assay [6], in [10] and in assay [11].

On to `NC(=O)CS(=O)C(c1ccccc1)c1ccccc1` (configuration not stated), for which the Potency result in [1], in assay [2], in assay [3], in assay [4], in [17] and in [7] was “inactive” in each case. Besides, the Potency result in [9], in [18], in assay [15], in [19] and in [16] was “inactive” each time. Further, the compound was called inactive in assay [5], in assay [6], in [8] and in assay [10]. In addition, in assay [14], the max activation was -0.488%.

Take `c1ccc2c(c1)CCNC2`: the Potency entry in [1], in [2], in assay [3], in assay [4], in assay [7] and in assay [9] was “inactive” each time. The Potency result in assay [12], in [13] and in assay [16] was “inactive” each time. The call in [5], in [6], in assay [8], in [10] and in [11] was inactive.

Consider `N[C@@H](Cc1ccc(Oc2cc(I)c(O)c(I)c2)c(I)c1)C(=O)O`, for which the Potency entry in assay [1], in assay [2], in assay [3], in [17], in assay [7] and in [18] was “inactive” each time. Besides, the Potency entry in assay [12], in assay [19] and in [16] was “inactive” throughout. Also, the outcome in assay [5], in assay [6], in assay [8], in [10] and in assay [11] was inactive. The max activation in assay [14] was -1.02%. The Potency in assay [15] was 14.1 µM (active).

Regarding `NC1(c2ccccc2)CCCCC1`, the Potency result in assay [1], in assay [2], in assay [3], in [4], in assay [17] and in [7] was “inactive” in each case. In addition, the Potency result in assay [18], in assay [12], in assay [13] and in assay [16] was “inactive” throughout. The compound was classed as inactive in [5], in assay [6], in assay [8] and in [10].

Regarding `NNC(N)=O`, the Potency result in assay [1], in assay [2], in [3], in [4], in [17] and in [7] was “inactive” throughout. In addition, the Potency result in assay [9], in assay [18] and in [16] was “inactive” in each case. Further, the compound was called inactive in [5], in assay [6], in assay [8], in [10] and in assay [11].
